Source: PubChem (National Center for Advancing Translational Sciences (NCATS))
The list is not random: actives were taken first. Their share in the collection is about 5.7%.
JMJD2A Tudor inh: inhibitors of human JMJD2A Tudor domain; O75164; AlphaScreen JMJD2A-Tudor / H3K4me3 peptide binding; 390,000 compounds, 4.4% hits; AID 504339; Potency, µM (top dose mostly 114 µM), most hits filed as inhibitors; also: nearly all actives have a fitted effect of over 50% in size
L3MBTL1 inh-1: inhibitors of human L3MBTL1 | AlphaScreen L3MBTL1–H3K9me1 peptide binding | 230,000 compounds, 0.66% hits | Potency, µM (titrated, usually from 57.1 µM), actives largely listed as inhibitors; also: nearly all actives have a fitted effect of over 60% in size
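Displacement of a biotinylated histone H3(1-15) peptide monomethylated at Lys9 (75 nM) from L3MBTL1 (50 nM) was measured by AlphaScreen after a 30 min room-temperature compound incubation; cefsulodin titration served as intraplate control.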
KDM4E inh: JMJD2E (human) inhibition; JMJD2E catalytic domain, FDH-coupled NADH fluorescence (FDH is formaldehyde dehydrogenase); AID 2147; 230,000 compounds, 1.6% hits; Potency, µM (highest dose often 57.1 µM), actives largely listed as inhibitors; B2RXH2; active = well fitted inhibition curve with a large enough effect, not every such curve was filed as active; inconclusive = small, poorly fitted or top-dose-only effect, or another doubt; inactive = no such curve, though single readings can be large or run the other way; also: nearly all actives have a fitted effect of over 50% in size
HP1b binding inh: blocks HP1-beta chromodomain binding to methylated histone tails; P83916; AlphaScreen HP1-beta / biotin-H3K9me3 peptide binding; Potency, µM (doses to about 114 µM), actives largely listed as inhibitors; 390,000 compounds, 0.56% hits; AID 540317; also: nearly all actives have a fitted effect of over 70% in size
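AlphaScreen: HP1-beta (50 nM) preformed 30 min with biotin-H3(1-18)K9me3 peptide (50 nM) in PBS pH 7.4, 0.01% Tween-20. Compound added for 30 min at RT, then streptavidin donor/nickel chelate acceptor beads (10 ug/mL) for 30 min.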
PI5P4K alpha inh: blocks human PI5P4K alpha kinase activity. AID 652105. PI5P4Kalpha enzyme, ADP-Glo luminescence, 60 min; hits give low values. 330,000 compounds, 1.2% hits. max response, %. P48426; active = max response of -50% or lower; inconclusive = between -30% and -50%; inactive = -30% or higher; also: value at the top dose of about 77 µM
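Compounds were pin-transferred onto PI5P4Kalpha and substrate in HEPES pH 7.4 buffer with EGTA, CHAPS and 5% DMSO. ATP (5 microM final) started the reaction, which ran 60 minutes at room temperature before ADP-Glo detection.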
BAZ2B inh: inhibitors of human BAZ2B bromodomain | Q9UIF8 | AlphaScreen BAZ2B-H3K14Ac peptide displacement | Potency, µM (highest dose often 114 µM), usual class: inhibitors | 360,000 compounds, 4.4% hits; also: nearly all actives have a fitted effect of over 60% in size
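BAZ2B 50 nM plus b-H3(5-23)K14Ac 50 nM, PBS pH 7.4/0.01% Tween-20, 30 min RT; compound added (max 110 uM), 30 min RT; streptavidin donor/Ni-chelate acceptor beads 10 ug/mL final, 20 min dark; AlphaScreen read.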
L3MBTL1 inh-2: L3MBTL1 binding inhibition validated. shares compounds with L3MBTL1 inh-1. L3MBTL1 methyl-lysine binding inhibition, biochemical qHTS. Potency, µM, hits mostly inhibitors. 500 compounds, 91% hits; also: nearly all actives have a fitted effect of over 70% in size
L3MBTL1 ctr: counter-screen for L3MBTL1 inhibitors: AlphaScreen signal interference. shares compounds with L3MBTL1 inh-1. AlphaScreen counterscreen, signal inhibition. Potency, µM (doses to about 57.1 µM), most hits filed as inhibitors. 500 tested, under 10 active. AID 602224
Numbers stand for hits; 0 = inactive; ? = inconclusive; - = no result shown; [ ] = dose if it differs, or a comment. Unless noted, calls follow the shape of the dose curve; as a rule, active = well fitted curve in the direction sought with a large enough effect; inconclusive = small, poorly fitted or top-dose-only effect, or another doubt; inactive = no such curve, though single readings can be large; an effect the other way counts as inactive or inconclusive.

SMILES	JMJD2A Tudor inh	L3MBTL1 inh-1	KDM4E inh	HP1b binding inh	PI5P4K alpha inh	BAZ2B inh	L3MBTL1 inh-2	L3MBTL1 ctr
O=C1C=C(O)CC(c2ccco2)C1 (centres undefined)	56.2µM	14.1µM	0	0	0	?	2.99	0
CCOc1ccc(-c2nc(CNC(=O)Nc3ccccc3)c(C)o2)cc1	0	-	-	0	-	0	-	-
C=CCc1cccc(/C=N/n2c(C)nnc2C)c1O	?	0	0	0	0	0	-	-
O=C(O)c1cc(-c2ccco2)nc2cc3ccccc3cc12	?	10µM	?	0	?	56.2µM	0.844	0
O=C(NCc1ccccn1)c1ccc(=O)oc1	8.91µM	15.8µM	?	0	0	6.31µM	21.2	0
COc1ccccc1Sc1nc(-c2ccccn2)ncc1OC	89.1µM	3.98µM	0	0	0	22.4µM	18.9	0
CCCC1Nc2ccc(C(=O)O)cc2C2C=CCC12 (centres undefined)	56.2µM	10µM	0	0	0	44.7µM	3.77	0
CN1CCN(C2=C(NS(=O)(=O)c3ccccc3)C(=O)c3ccccc3C2=O)CC1	0	-	-	0	0	?	-	-
CCN(CCC(=O)O)c1ccccc1	?	-	0	0	0	?	-	-
Cc1ccc(NC(=O)CN2C(=O)N/C(=C/c3cc(C)n(-c4cccc(C(=O)O)c4)c3C)C2=O)cc1	?	25.1µM	?	?	?	22.4µM	16.8	0
O=C(O)CCCN1C(=O)/C(=C\c2ccco2)SC1=S	79.4µM	25.1µM	?	?	0	?	?	0
COc1ccc2c(CC(=O)NCc3ccc4c(c3)OCO4)coc2c1	39.8µM	25.1µM	0	0	-	50.1µM	26.7	0
Cc1ccc(C)c(CSc2cn(CC(=O)N3CCCC3)c3ccccc23)c1	0	-	-	0	-	?	-	-
Cc1ccc2nc(-c3ccc(Cl)c(NC(=O)COc4cccc(C)c4C)c3)oc2c1	0	-	-	0	-	0	-	-
O=C(CSc1nnc2ccccn12)Nc1ccccc1[N+](=O)[O-]	-	-	-	-	0	-	-	-
Fc1ccc2cc(-c3ccccc3)ncc2c1	0	0	-	0	0	-	-	-
COc1cc(Cl)c(C)cc1NC(=O)CCc1c(C)nc2c3cccnc3nn2c1C	0	-	-	0	-	0	-	-
CC(CNc1ccccc1O)C(=O)O (centres undefined)	3.16µM	28.2µM	?	50.1µM	0	50.1µM	10.6	0
CCCn1c(=S)[nH]c2cc(OC)c(OC)cc2c1=O	0	-	0	0	-	0	-	-
Cc1ccc(/C=C/C(=O)N2CCc3ccccc32)o1	39.8µM	31.6µM	0	44.7µM	-74.6	44.7µM	5.97	0
CN1CCN(C(=O)c2ccc(-n3cccn3)nc2)CC1	0	0	?	0	0	0	-	-
CCC(=O)N1CCC1(C)C(=O)Nc1cccc(OC)c1OC (centres undefined)	-	-	-	-	0	-	-	-
CC(C)C1Nc2ccc(C(=O)O)cc2C2C=CCC21 (centres undefined)	31.6µM	4.47µM	0	?	?	79.4µM	2.99	0
O=C(CSc1nc(=O)n2cc(Cl)ccc2n1)Nc1cccc2ccccc12	0	25.1µM	-	0	?	?	?	0
Cc1ccc(Cc2c(C)nn(-c3nc(C)c(C(=O)N4CCCCC4C)s3)c2C)cc1 (centres undefined)	0	-	-	0	-	0	-	-
SMILES	JMJD2A Tudor inh	L3MBTL1 inh-1	KDM4E inh	HP1b binding inh	PI5P4K alpha inh	BAZ2B inh	L3MBTL1 inh-2	L3MBTL1 ctr
Cc1ccc(/C=c2\sc3nc(-c4ccco4)nn3c2=O)o1	0[11.4 µM]	7.94µM	?	22.4µM	-69.3	50.1µM	16.8	0
Cc1ccc2nc3c(cc2c1)c(C)nn3-c1ccccc1	0	-	-	0	0	0	-	-
COc1ccc(NC(=O)CCn2c(=O)c3cccn3c3cccnc32)c(OC)c1	0	-	-	0	-	?	-	-
OC(CNCCc1ccc(C(F)(F)F)cc1)COc1cccc2ccccc12 (centres undefined)	0	0	0	0	0	0	-	-
O=C(O)CN1C(=O)/C(=C/c2ccc(SCc3ccccc3)o2)SC1=S	56.2µM	2.24µM	?	?	?	25.1µM	4.74	?
CCOc1ccc(OCCCC(=O)N2CCN(S(=O)(=O)c3ccc(Cl)cc3)CC2)cc1	17.8µM	31.6µM	-	?	0	44.7µM	26.7	0
CC1(C)CC(=O)C(N=Nc2ccc3ncsc3c2)=C(O)C1	0	-	0	0	0	?	-	-
Cn1c(N)c(C(=O)COC(=O)c2cc(-c3ccco3)nc3ccccc23)c(=O)n(Cc2ccccc2)c1=O	-	31.6µM	?	-	-	?	3.77	0
CSc1nc(NCCOCCO)c2sc3nc(-c4ccco4)c4c(c3c2n1)CCC4	0	5.62µM	?	0	0	44.7µM	2.67	0
O=C1C(=O)N(CCN2CCOCC2)C(c2ccccc2)/C1=C(\O)c1ccc2c(c1)OCCO2 (centres undefined)	?	-	-	0	0	0	-	-
COc1ccc2c(c1)c1c(c(=O)n(-c3cccc(C)c3)c(=O)n1CC(=O)NCC1CCCO1)n2C (centres undefined)	0	-	-	0	-	0	-	-
O=C(O)c1ccc(S(=O)(=O)Nc2ccc(O)c(Sc3nc4ccccc4s3)c2)cc1	89.1µM	22.4µM	0	0	?	?	7.52	0
COc1ccc(Nc2nc3ccccc3c3nnc(C)n23)cc1Cl	0	-	-	0	-	0	-	-
Cc1ccnc(NS(=O)(=O)c2ccc(NC(=O)Cc3cccs3)cc2)n1	31.6µM	31.6µM	0	0	-83.0	50.1µM	2.67	0
Cc1ccc(Cl)cc1NC(=O)c1cc2c(=O)n3cccc(C)c3nc2n1C	0	-	-	0	-	0	-	-
O=C(CCCN1C(=O)/C(=C/c2ccco2)SC1=S)Nc1ccccc1C(=O)O	89.1µM	7.08µM	?	0	-81.7	39.8µM	3.36	0
Cc1ccc(CN2C(=O)N/C(=C\c3cccn3-c3cccc(C(=O)O)c3)C2=O)cc1	44.7µM	2.51µM	0	?	?	35.5µM	2.67	0
Cc1ccc(C)c(N2CCN(c3nccn4nc(-c5ccc(Br)cc5)cc34)CC2)c1	0	-	-	0	-	0	-	-
C=C1CCN(c2ccc(C(=O)O)cc2[N+](=O)[O-])CC1	0	-	-	0	0	-	-	-
COc1cc(F)ccc1-c1cc(C(=O)NCc2ccc(C(F)(F)F)cc2)[nH]n1	-	-	-	-	0	-	-	-
